# According to PubChem BioAssay AID1645851 (National Center for Advancing Translational Sciences (NCATS), 2021):
# About 1,200 (0.86%) of roughly 140,000 compounds were called active. The list comes from a sample in which actives are over-represented; it also holds similar structures and randomly drawn compounds. Values without a mark were called inactive. No stated cut-off is given here; in the data, active means activity change below about -25%; inactive means the rest.
# Biological target: Inositol hexakisphosphate kinase 1 (Homo sapiens) (UniProt Q92551)
# Test: Primary qHTS assay for small molecule inhibitors of Inositol hexaphosphate kinase 1 (IP6K1); further: series mostly up to about 58 µM
# Conditions: ADP-Glo luminescence, 2 h, active compounds read low
# Outline: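 ADP-Glo luminescence measures ADP made by human IP6K1 during a 2 h RT reaction with ATP/IP6 (mix at 1.3 mM/130 uM); top library doses 57.5 and 19.1 uM final.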
# On the % scale 0 is the no-effect control and ±100 the full control effect.
# Inositol hexakisphosphate kinase 1 (Homo sapiens), sequence (Q92551 whole entry, looked up): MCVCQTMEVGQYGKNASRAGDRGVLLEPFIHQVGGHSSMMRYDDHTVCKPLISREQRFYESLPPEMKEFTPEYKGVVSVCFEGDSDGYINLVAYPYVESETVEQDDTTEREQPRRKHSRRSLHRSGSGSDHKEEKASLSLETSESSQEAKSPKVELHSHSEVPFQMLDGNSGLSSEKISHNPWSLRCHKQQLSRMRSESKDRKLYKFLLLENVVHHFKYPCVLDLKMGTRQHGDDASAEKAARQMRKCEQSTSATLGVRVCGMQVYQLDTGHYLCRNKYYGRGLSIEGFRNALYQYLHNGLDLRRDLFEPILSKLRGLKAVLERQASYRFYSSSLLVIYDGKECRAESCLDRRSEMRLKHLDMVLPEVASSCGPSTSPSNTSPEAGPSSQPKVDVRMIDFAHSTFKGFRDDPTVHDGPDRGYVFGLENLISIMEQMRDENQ
row,Structure (SMILES),activity change
1,CNC(=O)[C@@H]1C[C@@H](n2cc(CNC(=O)Nc3cccc(Cl)c3C)nn2)CN1,11.8%
2,COc1ccc(Nc2ccnc(N3CCCC(C(=O)NCc4ccc(C(F)(F)F)cc4)C3)n2)cc1 (configuration not stated),-7.37%
3,COc1ccc(OCC2CN(Cc3cccc(F)c3)[S+](=O)([O-])c3cccnc3O2)cc1 (configuration not stated),0.413%
4,O=c1c2nc(-c3ccccc3)ccc2ncn1Cc1ccccc1,5.89%
5,Cc1noc(C)c1-c1nccc2c(=O)cc(N3CCOCC3)oc12,-13.2%
6,CC(C)Cn1c(=O)c(C(=O)NCc2ccc(F)cc2)nc2cccnc21,8.42%
7,Cc1ccccc1NC(=O)c1c(NC(=O)c2ccccc2F)sc2c1CCC(C)C2 (configuration not stated),-11.5%
8,Cc1oc(C(O)c2ccccc2)nc1C(=O)Nc1ccc2c(c1)CC(=O)N2 (configuration not stated),9.78%
9,Cc1ccncc1C(=O)N1CCC(Cn2c(C)cnc2-c2cccnc2)CC1,7.69%
10,CCN1c2cc(C(=O)NCc3ccccc3C(F)(F)F)ccc2C(=O)N2CCCCCC21 (configuration not stated),-7.94%
11,O=C(NCCc1ccccc1F)c1ccc2nnc(-c3ccc(F)cc3)n2c1,1.1%
12,CN(c1ccccc1)c1cc(=O)c2ccnc(Nc3cccc([S+](C)(=O)[O-])c3)c2o1,-11.6%
13,Cn1ncc2c(C(=O)N3CCN(c4ncccn4)CC3)cc(-c3ccc(C(F)(F)F)cc3)nc21,2.25%
14,O=C(C1CC1)N1CCC(N2CC(OCC3CC3)C23CCOCC3)CC1 (configuration not stated),-1.99%
15,COc1ccc(NC(=O)N2CCC(CC(=O)NCc3ccccc3)C2)cc1OC (configuration not stated),-12.4%
16,Cc1ccc2c(c1)N(CC(=O)NCCc1ccc(Cl)cc1)C(=O)c1cccnc1O2,-4.44%
17,O=C(c1ccc(Cl)cc1)N1CCCC(n2cc(-c3nc(-c4ccccc4)no3)nn2)C1 (configuration not stated),5.18%
18,Cc1ccc(-c2nnc3ccc(-c4ccoc4)nn23)nc1,-36.1% (active)
19,COc1c(C)cnc(CN(C)C(=O)C2CC(=O)N(C3CCCC3)C2)c1C (configuration not stated),-26.5% (active)
20,CC(C)(Oc1nn(Cc2cccc(Cl)c2)c2ccccc12)C(=O)Nc1cccnc1,-0.544%
21,CCOC(=O)c1cc(-c2ccc(OC)c(S(=O)(=O)Nc3ccc(OC)cc3OC)c2)on1,1.78%
22,CCOc1ccccc1CNC(=O)c1ccc(-n2c(C)cc3c2CCC(C)C3)cc1 (configuration not stated),14.3%
23,CCn1c2ccccc2c2cc(CN3CCN(Cc4cccc(Cl)c4)CC3)ccc21,-4.05%
24,CN(CC1CCN(CCc2cccc(F)c2)CC1)C(=O)c1cn2cccnc2n1,28.9%
25,O=C(Nc1cccc(NC(=O)c2ccc(Br)cc2)c1)c1ccccc1,-16%
26,CCOc1cccc2c1N[C@@H](c1ccc(C(=O)O)cc1)[C@H]1CC=C[C@@H]21,-85.5% (active)

row,Structure (SMILES),activity change
1,COc1ccccc1C(=O)N1CCCC2(C1)Nc1cccnc1NC2=NCc1ccccc1 (configuration not stated),6.92%
2,Cc1nn(-c2ccccc2)c2c1C(C)N(C1CCN(C(=O)C(C)C)CC1)C2=O (configuration not stated),2.6%
3,COCCn1c(=O)n([C@H]2CCCN(C(=O)CCc3ccccc3)C2)c2ncccc21,6.71%
4,COC(=O)NC1CCCN(c2ccc3nnc(-c4ccccc4)n3n2)C1 (configuration not stated),-6.13%
5,CO[C@H]1C=CO[C@@]2(C)Oc3c(C)c(O)c4c(O)c(c(/C=N/N5CCN(C)CC5)c(O)c4c3C2=O)NC(=O)/C(C)=C\C=C[C@H](C)[C@H](O)[C@@H](C)[C@@H](O)[C@@H](C)[C@H](OC(C)=O)[C@@H]1C,-33.1% (active)
6,COc1ccccc1N1CCN(S(=O)(=O)CCNC(=O)COc2ccc(F)cc2)CC1,-44.5% (active)
7,O=C(NCc1ccco1)C1c2ccccc2C(=O)N(C2CCCC2)C12CCCCC2 (configuration not stated),-8.07%
8,O=C(NC1CCCCCC1)C1CCCN(Cc2cccc(-c3cccs3)c2)C1 (configuration not stated),8.71%
9,CCC(=O)Nc1cccc(-c2nc3cc(C)ccc3o2)c1,-27.3% (active)
10,O=C(OCCN1CCOCC1)c1cccnc1Nc1cccc(C(F)(F)F)c1,-58.6% (active)
11,O=C(c1ccccc1)N1CCNc2cnc(Nc3cccc(C(F)(F)F)c3)nc2C1,4.76%
12,COc1ccc(C2Cn3nnc(C(=O)N4CCN(C(=O)c5cccc(Cl)c5)CC4)c3CO2)cc1 (configuration not stated),2.61%
13,CCOc1cccc2c1OC[C@@H]1CN(CCOC)C(=O)CCN(C(=O)c3ccccc3OC)[C@H]21,-8.59%
14,CC(C)OCCCNC(=O)c1cc(-c2ccc(C(F)(F)F)cc2)nc2c1cnn2C,-2.02%
15,COC(=O)NC1CCN(Cc2ccc(-c3cc(F)ccc3OC)cc2)C1 (configuration not stated),6.69%
16,O=C(NCc1ccc(F)c(F)c1)C1CCCN(Cc2cccc(-c3cccs3)c2)C1 (configuration not stated),0.462%
17,COc1ccc(-c2nc(CCNC(=O)c3ccc(Br)o3)cs2)cc1,-32.8% (active)
18,Cc1cc(C)cc(N2CCC(NS(=O)(=O)c3cn(C)c(C)n3)C2=O)c1 (configuration not stated),-1.58%
19,CC1=C(C(=O)Nc2ccccc2Cl)C(c2cccs2)n2ncnc2N1 (configuration not stated),-26.4% (active)
20,CCc1ccc(N2C(=O)CN(S(=O)(=O)CC)CC2(C)C(=O)NC2CCCCC2)cc1 (configuration not stated),-13.3%
21,COc1ccc2[nH]c3c(c2c1)CCNC31CCN(C(=O)c2ccccc2)CC1,15.7%
22,Cc1ccc(Cl)cc1NC(=O)CN1C(=O)NC(c2ccc(Cl)cc2)C2=C1COC2=O (configuration not stated),-3.73%
23,O=c1cc(-c2ccccn2)oc2c(-c3ccccc3F)nccc12,-14.4%
24,O=C(CC1CCCN(c2cnn(CC3CC3)c(=O)c2)C1)N1CCCC1 (configuration not stated),15.7%
25,CN(c1ccccc1)c1cc(=O)c2ccnc(-c3ccc(CO)cc3)c2o1,-7.57%
26,O=C(NCc1ccccc1)c1c(-c2ccccc2)cc(=O)n2c1CCCC2,5.1%
